Compound activity (PubChem BioAssay)
Most compounds without a hit are left out; they make up all but 19% or so of the library.
SW480 rereplic: inducers of DNA re-replication in SW480 colon cancer cells; SW480 DNA re-replication, Hoechst DNA content imaging, 48 h; Potency, µM (highest dose often 46.1 µM), for the others: at the highest dose re-replication activation, hits mostly activators; 1.8% of 340,000 active; AID 624297; further: potency means the concentration at half of the fitted maximal effect; % of control where 0% means no effect; nearly all actives have a fitted effect of over 55% in size
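SW480 cells exposed to compounds for 48 hr at 37 C, 5% CO2, then Hoechst-stained 40 min. Nuclear DNA content imaged by fluorescence scanning (405 nm excitation, 500-530 nm emission); re-replication scored as increased high-intensity nuclei.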
IL1B secr inh: inhibitors of inflammasome signaling (IL-1 beta secretion); 4.7% of 360,000 active; activity change, % at 57.5 µM; THP-1 LPS/ATP IL-1B secretion, AlphaLISA, 16 h; hits give low values; in the data active means activity change below about -50%; inconclusive means mostly about -30% to -49%; further: on the % scale 0 is the no-effect control and ±100 the full control effect
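THP-1 cells pretreated 1 hr with compounds (up to 57.5 uM final), then stimulated with LPS (250 ng/mL final) plus ATP (1.25 mM final); secreted IL-1B measured by AlphaLISA after 16 hr, decreased signal indicating inhibition.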
Chronic BCR inh: inhibitors of chronic active B-cell receptor signaling | ABC-DLBCL IkBa-CBG/CBR reporter, luminescence ratio, 4 h | Potency, µM (top dose mostly 46.1 µM), for the others: top-dose activity change, negative = inhibition, actives largely listed as inhibitors | 0.05% of 340,000 active | AID 493014; active means well fitted inhibition curve with a large enough effect in the signal ratio, with a control signal flat, not every such curve was filed as active; inconclusive means small, poorly fitted or top-dose-only effect, or effect the other way, or a change in a side signal; the % refers to the signal ratio;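 further: potency means the concentration at half of the fitted maximal effect; plate controls were basal doxycycline-induced cells for no effect and cells given 10 µM MG132 for full effect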
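TMD8 human ABC-DLBCL cells with doxycycline-inducible IκBα–green luciferase fusion and unfused red luciferase, in 0.5% FBS medium; compounds up to 46 uM, 4 h at 37C. Green/red luminescence ratio, filter-overlap corrected, fitted to concentration-response curves.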
TDP1 cell CPT: DT40-hTDP1 cell growth loss with CPT. chicken DT40 Tdp1-/-;hTDP1 cells + 20 nM CPT, ATP luminescence, 48 h. 12% of 420,000 active. Potency, µM (highest dose often 46.2 µM), for the others: at the top dose activity change, negative = growth inhibition, most hits filed as inhibitors; further: potency means the concentration at half of the fitted maximal effect; on the % scale 0 is the no-effect control and ±100 the full control effect; nearly all actives have a fitted effect of over 55% in size
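Chicken DT40 Tdp1-/- cells complemented with human TDP1, 400 cells/well, exposed to compounds plus 20 nM camptothecin for at least 48 h at 37 C; viability read as ATP content by CellTiter-Glo luminescence.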
MCF10A rereplic: induces DNA re-replication in MCF 10a normal breast cells. MCF 10A DNA re-replication, Hoechst nuclear intensity, 48 h. Potency, µM (titrated, usually from 46.1 µM), for the others: at the highest dose activity, positive = re-replication, actives largely listed as activators. 2.9% of 350,000 active; further: potency means the concentration at half of the fitted maximal effect; % of control where 0% means no effect; nearly all actives have a fitted effect of over 50% in size
TDP1 cell noCPT: qHTS for Inhibitors of human tyrosyl-DNA phosphodiesterase 1 (TDP1): qHTS in cells in absence of CPT; 15% of 420,000 active; Potency, µM (series often up to 46.2 µM), inactives show at the top dose activity change, negative = growth inhibition, most hits filed as inhibitors; DT40 Tdp1-/- hTDP1 cells, no CPT, ATP luminescence, 48 h; AID 686978, 2013; further: potency means the concentration at half of the fitted maximal effect; on the % scale 0 is the no-effect control and ±100 the full control effect; nearly all actives have a fitted effect of over 55% in size
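Chicken DT40 Tdp1-/- cells complemented with human TDP1, screened without camptothecin (DMSO vehicle only), 400 cells/well. Compounds pin-transferred, cells incubated at 37 °C for at least 48 hr. Growth read as ATP-dependent luminescence (CellTiter-Glo, 30 min at RT).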
* marks the source's active call; other numbers are inactive results; i = inactive; ? = inconclusive; · = no result shown; [ ] = dose if it differs, or a comment. Unless noted, the call rests on the fitted dose curve; in most records, active means well fitted curve in the direction sought with a large enough effect; inconclusive means small, poorly fitted or top-dose-only effect, or another doubt; inactive means no such curve, though single readings can be large; an effect the other way counts as inactive or inconclusive.

SMILES	SW480 rereplic	IL1B secr inh	Chronic BCR inh	TDP1 cell CPT	MCF10A rereplic	TDP1 cell noCPT
COC(=O)C1=CN(c2cc(C)cc(C)c2)C=C(C(=O)OC)C1c1ccc(OC)c(O)c1	?	-28	-21%	?	20%	?
O=C1[C@H]2[C@@H]3CCN1CCC[C@@H]2C=C[C@@H]3c1ccc(Br)cc1	·	42	·	?	·	18µM*
Cc1ccc(Nc2nc(C)cc(C)c2C(N)=O)c(C)c1	-3%	13	-9%	?	5%	6.5µM*
COc1ccc(C(=O)NCCN2CCCC2)cc1[N+](=O)[O-]	-2%	-2	1%	4%	1%	3%
CCC(=O)Nc1ccc(N2CCN(C(=O)c3ccco3)CC2)c(Cl)c1	4%	i	-3%	-11%	0%	?
Cc1sc2nc(C3CC3)nc(N3CCN(C(=O)c4ccc(Cl)cc4)CC3)c2c1C	7%	-6	?	?	?	18µM*
CCN1CCN(C2=C(NS(=O)(=O)c3ccc(NC(C)=O)cc3)C(=O)c3ccccc3C2=O)CC1	-1%	43	4%	16µM*	?	21µM*
Cc1ccc(SCc2nc3ccccc3n2CC(=O)Nc2ccccc2)cc1	?	-13	?	?	?	?
Cc1cc(N/N=C/c2cccc(Cl)c2)nc(NCc2ccccc2)n1	5%	-77*	?	8.2µM*	?	7.3µM*
Cc1ccccc1CNc1ccc(C(CC(N)=O)NC(=O)c2ccc(Br)cc2)cc1[N+](=O)[O-] (centres undefined)	?	-22	-2%	?	10µM*	?
Cc1nc(SCc2ccc(Cl)cc2)ncc1C(=O)O	-2%	1	?	7%	-1%	2%
CCS(=O)(=O)c1oc(-c2ccc(F)cc2)nc1S(=O)(=O)c1ccc(Br)cc1	·	·	·	0.92µM*	·	1.2µM*
Cc1ccc(NC(=S)NNC(=S)Nc2cccc(C(F)(F)F)c2)cc1	16%	-6	13%	?	9%	29µM*
Cc1ccc(C)n1-c1ccc(N(C)C)cc1	?	?	-3%	?	?	29µM*
COc1ccc(Cn2c(=O)[nH]c3cc(C(=O)N4CCN(c5ccccn5)CC4)ccc3c2=O)cc1	6%	-16	-6%	15µM*	2%	23µM*
COC(=O)c1nc(-c2ccccc2)nc(-c2ccccc2)c1C(=O)OC	-19%	38	·	13%	1%	-13%
CC(N)c1csc(Nc2ccc(C(=O)c3ccccc3)cc2)n1 (centres undefined)	·	-52*	·	?	·	?
CC(C(=O)NC1(C#N)CCCCC1)N(C)CC(=O)Nc1ccc(Cl)c(Cl)c1 (centres undefined)	7%	-18	?	?	12%	18µM*
O=S(=O)(c1ccccc1Br)N(Cc1ccccc1)CC(O)COCc1ccccc1 (centres undefined)	-8%	-61*	?	23µM*	?	?
Cc1nn2c(C(F)(F)F)cc(-c3ccc(OC(C)C)cc3)nc2c1C#N	·	·	·	-15%	·	-26%
O=C(Nc1ccc([N+](=O)[O-])cc1)N1CCN(C(=O)C2CCCO2)CC1 (centres undefined)	-1%	1	-2%	10%	-3%	1%
COc1cccc(C(=O)NC2CCCc3ccccc32)c1OC (centres undefined)	-2%	32	1%	?	6%	23µM*
CC(=O)NCCn1c(SCc2ccccc2C)nc2ccccc2c1=O	-11%	21	?	?	9%	16µM*
COc1ccc(-n2cc3c(c2-c2cccc(Br)c2)c(=O)n(C)c(=O)n3C)cc1OC	·	·	·	21µM*	·	13µM*
Cn1c(-c2ccccc2)cnc1SCC(=O)N1CCCc2ccccc21	-3%	?	10%	?	20%	?
SMILES	SW480 rereplic	IL1B secr inh	Chronic BCR inh	TDP1 cell CPT	MCF10A rereplic	TDP1 cell noCPT
O=C(NCc1cccnc1)/C(=C/c1ccc(-c2cccc(C(F)(F)F)c2)o1)NC(=O)c1ccccc1	1%	8	0%	13µM*	?	18µM*
NC(=O)CC(NC(=O)c1ccc(Br)cc1)c1ccc(NCc2ccc(F)cc2)c([N+](=O)[O-])c1 (centres undefined)	?	-13	0%	?	?	?
CC1CCN(C2CC(=O)N(c3ccccc3)C2=O)CC1 (centres undefined)	-11%	-8	16%	21µM*	?	-15%
COc1cccc(N(C(=O)Cc2cccs2)C(C(=O)NC2CCCC2)c2ccncc2)c1 (centres undefined)	2%	-11	?	-30%	-10%	-16%
Cc1ccc(NC(=O)N2CCOCC2)cc1NC(=O)N1CCOCC1	·	3	·	12%	·	2%
Cc1ccc(C(=O)O/N=C\c2ccc(N3CCCCC3)c([N+](=O)[O-])c2)cc1	-1%	-7	-2%	?	9%	13µM*
CCOC(=O)C1(Cc2cccc(OC)c2)CCN(C/C=C/c2ccc(OC)cc2)CC1	?	-171*	2%	5.8µM*	?	5.2µM*
CC(C)COc1ccc(-c2nn(-c3ccccc3)cc2C(=O)Nc2nccs2)cc1	?	53	?	?	-178%[0.0737 µM]	?
CC[C@H](C)/C=C(C)/C=C/C(=O)Cc1cc(O)c(C)c(O)c1C=O	-1%	-10	9%	?	?	?
COc1ccc(CCn2c(O)cc3nn(-c4nc5ccccc5s4)c(=O)c-3c2C)cc1	?	·	3%	-26%	-15%	16µM*
CC(=O)N(CCCNC(=O)c1ccccc1)C(=O)c1ccccc1	10%	44	2%	0%	7%	-6%
O=C(NCC(c1ccc(F)cc1)N1CCOCC1)c1ccc(OCc2ccccc2)cc1 (centres undefined)	-6%	-20	?	18µM*	-7%	21µM*
O=C(NCCCCc1ccccc1)NC[C@@H]1CC[C@@H](Cc2ccc(-c3ccccc3)cc2)O1	-33%	-13	-15%	16µM*	?	15µM*
O=C(NCc1ccccn1)[C@@H]1CCCN1C(=O)[C@@H]1CCCN1C(=O)c1ccc(Cl)cc1	·	4	·	2%	·	-23%
COc1ncc2nc(-c3cc(F)cc(F)c3)c(=O)n(-c3ccccc3)c2n1	·	·	·	-1%	·	-31%
O=C(CCSCc1ccccc1Cl)N1CCN(c2ccc(F)cc2)CC1	·	·	-4%	?	·	?
Cn1cc(S(=O)(=O)N2CCCCCC2)cc1C(=O)N1CCN(c2cccc(C(F)(F)F)c2)CC1	·	·	·	16µM*	·	23µM*
